For part of these data: Potency and affinity values are given separately.
Legend:
Design in all cases: scale not given: direction of the effect not stated beside the values
[1] = target: Protein translocase subunit SecA (Escherichia coli (strain K12)) (UniProt P10408); experiment: Assay to Identify E. coli SecA ATPase Inhibitors; assay type: functional; conditions: 30 µM
[2] = target: T1, Ubiquitin-activating enzyme e1, putative (Leishmania donovani (strain BPK282A1)) (UniProt E9BSI1); experiment: Leishmania donovani Ubiquitin Activating Enzyme (LdE1); assay type: functional; conditions: 30 µM
T1 sequence (whole entry): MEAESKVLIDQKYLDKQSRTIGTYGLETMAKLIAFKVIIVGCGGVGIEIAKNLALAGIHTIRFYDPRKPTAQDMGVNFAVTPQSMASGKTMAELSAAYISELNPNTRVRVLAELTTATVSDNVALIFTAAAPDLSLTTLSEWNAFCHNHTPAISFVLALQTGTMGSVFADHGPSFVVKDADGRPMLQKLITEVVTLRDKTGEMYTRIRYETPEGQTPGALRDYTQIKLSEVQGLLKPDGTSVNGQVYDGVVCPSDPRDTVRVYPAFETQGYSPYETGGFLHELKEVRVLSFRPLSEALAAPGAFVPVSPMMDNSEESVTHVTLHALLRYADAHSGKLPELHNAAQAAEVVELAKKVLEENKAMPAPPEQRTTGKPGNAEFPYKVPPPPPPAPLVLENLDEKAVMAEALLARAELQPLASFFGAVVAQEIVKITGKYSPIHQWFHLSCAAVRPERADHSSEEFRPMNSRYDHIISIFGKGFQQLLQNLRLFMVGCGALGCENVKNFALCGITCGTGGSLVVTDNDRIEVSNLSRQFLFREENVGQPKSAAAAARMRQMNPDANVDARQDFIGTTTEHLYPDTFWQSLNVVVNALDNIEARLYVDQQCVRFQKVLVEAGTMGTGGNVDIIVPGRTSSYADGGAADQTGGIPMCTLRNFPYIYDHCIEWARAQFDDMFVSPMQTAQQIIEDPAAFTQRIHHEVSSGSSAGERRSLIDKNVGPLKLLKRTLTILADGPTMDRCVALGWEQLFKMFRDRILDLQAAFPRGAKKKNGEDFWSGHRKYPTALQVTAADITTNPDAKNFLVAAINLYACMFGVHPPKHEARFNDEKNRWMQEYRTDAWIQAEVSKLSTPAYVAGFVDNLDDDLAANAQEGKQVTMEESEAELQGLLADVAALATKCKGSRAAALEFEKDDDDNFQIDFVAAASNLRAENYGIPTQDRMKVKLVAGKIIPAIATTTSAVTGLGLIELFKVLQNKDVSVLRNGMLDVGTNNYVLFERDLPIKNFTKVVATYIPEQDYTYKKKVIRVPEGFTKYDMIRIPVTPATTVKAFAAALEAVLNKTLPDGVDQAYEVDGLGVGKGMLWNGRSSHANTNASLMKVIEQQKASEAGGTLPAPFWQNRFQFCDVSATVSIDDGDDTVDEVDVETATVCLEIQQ

[3] = target: Sialic acid-binding Ig-like lectin 9 (Homo sapiens) (UniProt Q9Y336); experiment: Hs-Siglec9 ALPHAscreen SOP 20170721; conditions: 10 µM
Chain of Sialic acid-binding Ig-like lectin 9 (Homo sapiens) (Q9Y336 whole entry): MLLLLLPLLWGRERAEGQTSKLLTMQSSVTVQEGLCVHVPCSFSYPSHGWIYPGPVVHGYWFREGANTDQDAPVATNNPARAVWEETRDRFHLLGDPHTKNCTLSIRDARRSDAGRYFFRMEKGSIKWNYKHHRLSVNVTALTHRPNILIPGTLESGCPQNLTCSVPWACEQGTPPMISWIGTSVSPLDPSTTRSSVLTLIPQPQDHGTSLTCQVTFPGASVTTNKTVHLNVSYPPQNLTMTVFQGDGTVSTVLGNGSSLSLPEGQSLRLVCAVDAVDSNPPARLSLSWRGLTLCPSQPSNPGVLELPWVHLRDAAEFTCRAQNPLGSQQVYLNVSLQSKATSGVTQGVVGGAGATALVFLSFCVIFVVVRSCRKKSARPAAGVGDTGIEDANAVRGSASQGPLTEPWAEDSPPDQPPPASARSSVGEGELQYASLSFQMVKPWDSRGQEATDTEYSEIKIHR

[4] = system: Trypanosoma cruzi; experiment: Trypanosoma cruzi phosphomannomutase and mannose-1-phosphate guanylyltransferase assay; assay type: functional; conditions: 10 µM
[5] = target: T2, Arginase-2, mitochondrial (Homo sapiens) (UniProt P78540); experiment: in vitro enzyme assay to detect the production of urea directly proportional to the activity of Arginase II; assay type: functional; conditions: 33.3 µM; note: in the data most compounds retested in dose-response had high values
T2 sequence (whole entry): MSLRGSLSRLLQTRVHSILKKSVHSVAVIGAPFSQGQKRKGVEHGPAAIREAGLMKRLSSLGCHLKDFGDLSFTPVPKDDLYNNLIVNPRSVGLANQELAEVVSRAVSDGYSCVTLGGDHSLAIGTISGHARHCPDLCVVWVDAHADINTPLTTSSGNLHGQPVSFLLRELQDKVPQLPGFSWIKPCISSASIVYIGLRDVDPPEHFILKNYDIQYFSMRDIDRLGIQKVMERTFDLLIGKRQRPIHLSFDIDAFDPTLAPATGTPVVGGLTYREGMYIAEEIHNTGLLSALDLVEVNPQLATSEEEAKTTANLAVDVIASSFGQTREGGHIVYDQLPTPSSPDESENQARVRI

[6] = target: T3, Proteasome subunit beta (Trypanosoma cruzi) (UniProt O96673); experiment: Trypanosoma cruzi proteasome chymotrypsin-like activity (TcProtChymo) assay.; note: in the data most compounds retested in dose-response had high values; assay type: functional; conditions: 9.37 µM
T3 sequence (whole entry): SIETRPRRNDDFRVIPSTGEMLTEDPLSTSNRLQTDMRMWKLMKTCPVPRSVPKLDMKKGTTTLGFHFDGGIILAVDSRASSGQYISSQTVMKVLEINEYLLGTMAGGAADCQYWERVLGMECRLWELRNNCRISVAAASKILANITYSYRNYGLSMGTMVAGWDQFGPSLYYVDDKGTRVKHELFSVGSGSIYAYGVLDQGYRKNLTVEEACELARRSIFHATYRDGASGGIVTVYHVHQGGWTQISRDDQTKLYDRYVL

[7] = species on record: Homo sapiens; experiment: To identify inhibition of the IFN signalling (Jak-Stat) pathway via expression of an eGFP reporter gene under the control of an IFN-stimulated response element (ISRE) containing MxA promoter.; assay type: functional; conditions: 30 µM
[8] = target: T4, Tyrosyl-tRNA synthetase, putative (Trypanosoma cruzi (strain CL Brener)) (UniProt Q4DSP6); experiment: Trypanosoma cruzi tyrosyl tRNA synthetase (TcYRS) _High Tyrosine SOP; assay type: functional; conditions: 30 µM; note: in the data most compounds retested in dose-response had high values
T4 sequence (whole entry): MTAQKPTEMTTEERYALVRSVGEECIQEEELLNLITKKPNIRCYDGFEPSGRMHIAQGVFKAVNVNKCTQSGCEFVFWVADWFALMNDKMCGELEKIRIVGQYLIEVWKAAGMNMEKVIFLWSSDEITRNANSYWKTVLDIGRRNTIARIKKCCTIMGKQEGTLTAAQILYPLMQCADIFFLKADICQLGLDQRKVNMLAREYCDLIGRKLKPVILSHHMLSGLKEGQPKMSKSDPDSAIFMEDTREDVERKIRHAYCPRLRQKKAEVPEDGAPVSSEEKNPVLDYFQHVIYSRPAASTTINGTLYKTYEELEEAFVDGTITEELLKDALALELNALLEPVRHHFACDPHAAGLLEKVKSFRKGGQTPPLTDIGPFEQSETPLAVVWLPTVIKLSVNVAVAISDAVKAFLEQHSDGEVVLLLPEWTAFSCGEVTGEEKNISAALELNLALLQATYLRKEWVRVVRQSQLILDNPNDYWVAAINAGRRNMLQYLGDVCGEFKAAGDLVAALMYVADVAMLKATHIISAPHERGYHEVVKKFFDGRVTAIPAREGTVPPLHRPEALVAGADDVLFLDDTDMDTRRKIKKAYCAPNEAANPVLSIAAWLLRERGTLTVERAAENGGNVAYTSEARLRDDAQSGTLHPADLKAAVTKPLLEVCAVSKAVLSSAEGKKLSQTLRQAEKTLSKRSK

[9] = target: T4, Tyrosyl-tRNA synthetase, putative (Trypanosoma cruzi (strain CL Brener)); experiment: Trypanosoma cruzi tyrosyl tRNA synthetase (TcYRS) SOP; assay type: functional; conditions: 30 µM
[10] = target: Chromo domain-containing protein 1 (Saccharomyces cerevisiae (strain ATCC 204508 / S288c) (Baker's yeast)) (UniProt P32657); experiment: ScCHD-1 Enzyme Inhibition Assay; assay type: functional; conditions: 30 µM; note: in the data most compounds retested in dose-response had high values
Chain of Chromo domain-containing protein 1 (Saccharomyces cerevisiae (strain ATCC 204508 / S288c) (Baker's yeast)) (P32657 whole entry, the tested form may be a part): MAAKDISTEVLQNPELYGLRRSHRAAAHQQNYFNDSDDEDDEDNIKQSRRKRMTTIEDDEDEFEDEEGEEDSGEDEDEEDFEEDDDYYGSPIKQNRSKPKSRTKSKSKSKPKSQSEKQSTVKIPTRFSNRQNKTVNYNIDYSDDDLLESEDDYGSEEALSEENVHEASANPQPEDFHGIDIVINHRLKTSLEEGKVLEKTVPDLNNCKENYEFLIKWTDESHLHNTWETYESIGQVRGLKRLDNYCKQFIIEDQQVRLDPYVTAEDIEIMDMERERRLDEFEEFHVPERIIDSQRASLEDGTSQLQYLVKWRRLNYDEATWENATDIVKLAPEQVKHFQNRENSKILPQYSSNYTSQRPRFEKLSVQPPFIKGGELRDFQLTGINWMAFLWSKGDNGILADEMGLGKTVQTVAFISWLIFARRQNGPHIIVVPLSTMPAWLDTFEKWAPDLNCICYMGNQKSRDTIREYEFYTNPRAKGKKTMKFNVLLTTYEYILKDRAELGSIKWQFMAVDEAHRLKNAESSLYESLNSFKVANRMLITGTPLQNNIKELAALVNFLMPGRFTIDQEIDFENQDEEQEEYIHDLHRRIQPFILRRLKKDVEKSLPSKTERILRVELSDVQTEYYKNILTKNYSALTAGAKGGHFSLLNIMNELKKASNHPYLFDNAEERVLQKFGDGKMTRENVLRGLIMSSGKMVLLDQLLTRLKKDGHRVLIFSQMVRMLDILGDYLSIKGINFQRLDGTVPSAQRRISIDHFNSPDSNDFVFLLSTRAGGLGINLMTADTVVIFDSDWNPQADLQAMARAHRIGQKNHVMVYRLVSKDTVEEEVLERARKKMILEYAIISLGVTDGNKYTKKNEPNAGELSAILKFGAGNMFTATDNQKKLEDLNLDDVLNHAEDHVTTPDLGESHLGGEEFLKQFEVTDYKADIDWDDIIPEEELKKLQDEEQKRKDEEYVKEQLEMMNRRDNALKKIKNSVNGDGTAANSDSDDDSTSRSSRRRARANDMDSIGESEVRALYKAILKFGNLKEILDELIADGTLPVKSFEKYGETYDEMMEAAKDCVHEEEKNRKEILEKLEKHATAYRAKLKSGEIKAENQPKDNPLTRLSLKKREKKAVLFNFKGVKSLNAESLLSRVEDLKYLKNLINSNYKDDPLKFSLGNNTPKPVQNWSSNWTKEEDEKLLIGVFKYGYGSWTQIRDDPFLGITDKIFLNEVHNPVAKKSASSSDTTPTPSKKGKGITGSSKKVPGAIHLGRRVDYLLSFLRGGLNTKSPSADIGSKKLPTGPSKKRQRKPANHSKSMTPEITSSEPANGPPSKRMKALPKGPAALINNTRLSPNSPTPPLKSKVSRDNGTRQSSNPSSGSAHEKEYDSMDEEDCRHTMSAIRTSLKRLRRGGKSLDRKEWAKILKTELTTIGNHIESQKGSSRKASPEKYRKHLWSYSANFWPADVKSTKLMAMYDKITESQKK

Chain of Protein translocase subunit SecA (Escherichia coli (strain K12)) (P10408 whole entry): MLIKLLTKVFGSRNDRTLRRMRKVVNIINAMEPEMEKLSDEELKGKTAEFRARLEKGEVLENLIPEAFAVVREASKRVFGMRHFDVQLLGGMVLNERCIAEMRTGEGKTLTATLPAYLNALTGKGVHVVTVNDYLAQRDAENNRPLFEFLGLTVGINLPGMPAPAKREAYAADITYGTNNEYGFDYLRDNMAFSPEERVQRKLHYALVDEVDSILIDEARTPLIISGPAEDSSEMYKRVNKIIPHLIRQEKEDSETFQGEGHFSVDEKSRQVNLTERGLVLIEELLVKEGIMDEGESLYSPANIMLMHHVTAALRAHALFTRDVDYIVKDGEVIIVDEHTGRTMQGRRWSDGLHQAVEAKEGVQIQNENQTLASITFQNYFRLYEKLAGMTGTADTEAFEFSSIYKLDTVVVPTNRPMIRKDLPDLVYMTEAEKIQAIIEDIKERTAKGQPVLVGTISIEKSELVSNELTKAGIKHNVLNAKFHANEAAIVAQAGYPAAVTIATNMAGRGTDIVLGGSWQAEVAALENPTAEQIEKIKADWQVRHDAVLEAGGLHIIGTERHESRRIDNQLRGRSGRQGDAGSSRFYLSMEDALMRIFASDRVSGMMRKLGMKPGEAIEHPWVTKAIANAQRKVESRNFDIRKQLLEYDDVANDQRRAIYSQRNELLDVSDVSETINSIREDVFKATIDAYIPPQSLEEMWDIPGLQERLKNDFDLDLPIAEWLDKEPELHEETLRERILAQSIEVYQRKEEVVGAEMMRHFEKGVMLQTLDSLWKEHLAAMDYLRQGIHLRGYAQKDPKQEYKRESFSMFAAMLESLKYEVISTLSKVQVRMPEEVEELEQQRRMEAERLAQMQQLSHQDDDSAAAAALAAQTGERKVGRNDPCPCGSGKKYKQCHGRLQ

Row | SMILES | Percent Effect [1] [%] | Percent Effect [2] [%] | Percent Effect [3] [%] | Percent Effect [4] [%] | Percent Effect [5] [%] | Percent Effect [6] [%] | Percent Effect [7] [%] | Percent Effect [8] [%] | Percent Effect [9] [%] | Percent Effect [10] [%]
1 | CN1[C@@H](C(=O)NCC2CC2)C[C@@H]2CN(Cc3ccco3)C[C@@H]21 | -3.17 | 19.5 | -3.11 | -6.57 | 3.65 | 19.5 | 13.8 | 5.8 | 10 | -4.24
2 | Cc1[nH]c2ccccc2c1-c1ccnc(NCCN2CCOCC2)n1 | -1.25 | 5.33 | -2.88 | -7.83 | -7.54 | 14.8 | 21.5 | -1.58 | -2.56 | -15.1
3 | CNC(=O)CN(C)c1nc(-c2ccncc2)nc2c1CCN(C(C)=O)C2 | -7.13 | 0 | 0.927 | -1.07 | 2.45 | 9.59 | -4.34 | 1.6 | 7.32 | -3.67
4 | c1ccc(OCc2ccncc2)c(CNC2CCc3ncnn3C2)c1 (stereo not given) | 1.01 | 17.9 | -16.6 | -0.845 | 10.7 | 11.5 | 20 | 7.18 | 18.1 | -0.669
5 | CO[C@@H]1CC[C@@H](N(C)C(=O)COc2ccc(F)cc2)[C@H]1O | -0.0302 | 9.33 | 5.58 | -6.31 | 5.31 | 10.8 | 9.43 | 1.06 | 7.5 | -24
6 | O=C1CCCN1Cc1nnc2n1CCN(Cc1ccoc1)CC2 | -6.7 | 9.09 | -2.11 | -3.94 | 1.83 | 0.601 | 26.1 | -1.93 | -2.5 | -3.88
7 | CC(C)c1cc(CNC(=O)N2CCC(Cc3cnn(C)c3)C2)on1 (stereo not given) | -5.49 | 10.3 | -6.83 | 5.92 | -1.23 | 4.69 | 4.85 | 1.44 | 8.43 | -5.54
8 | Cc1noc(C)c1C(=O)N1CC[C@H]2C[C@@H](c3nccs3)O[C@@H]2C1 | -6 | 6.49 | 1.62 | 5.55 | -10.5 | 14.2 | -13.4 | 7.89 | 12.8 | -3.15
9 | c1cn2c(n1)CN(CC1CC1)CC(CN1CCOCC1)C2 (stereo not given) | -6.5 | 9.09 | 6.06 | -2.24 | -2.43 | 11 | -10.6 | 17.4 | 12.8 | 0.532
10 | Cc1noc(C)c1CN(C)CCC(=O)N1CCc2sccc2C1 | -4.9 | 0 | 7.48 | -1 | 0.444 | 8.74 | 17.8 | 4.74 | 5.13 | -7.86
11 | CCOCC1CN(Cc2cnn(C)c2)Cc2ncn(CC3CC3)c21 (stereo not given) | -6.63 | -1.3 | 9.29 | -1.66 | -3.64 | 2.21 | 10.9 | 1.58 | -5.13 | 0.231
12 | CN(C)[C@@H]1CN(Cc2ccoc2)C[C@@H]2CCCO[C@@H]21 | 0.454 | -11.7 | 0.192 | -1.46 | -1.62 | 5.74 | -2.15 | 0.526 | -2.56 | -1.39

From ChEMBL document CHEMBL3988442, “University of Dundee, Small-Polar-MMV Screening Library” (2021)
